The campaign covered roughly 290,000 compounds. About 3,200 (1.1%) were called active. This is one part of a sample in which actives are shown more often than they occur. Rule as the data show it: active = inhibition above about 60%; inactive = the rest.
The compounds below were run against Phosphoethanolamine/phosphocholine phosphatase (Homo sapiens) (UniProt Q8TCT1) (assay: PubChem AID 1565). Conditions: recombinant PHOSPHO1, absorbance phosphatase assay; at 13.3 µM; hits give high values.
Sequence of Phosphoethanolamine/phosphocholine phosphatase (Homo sapiens) (Q8TCT1 whole entry, looked up): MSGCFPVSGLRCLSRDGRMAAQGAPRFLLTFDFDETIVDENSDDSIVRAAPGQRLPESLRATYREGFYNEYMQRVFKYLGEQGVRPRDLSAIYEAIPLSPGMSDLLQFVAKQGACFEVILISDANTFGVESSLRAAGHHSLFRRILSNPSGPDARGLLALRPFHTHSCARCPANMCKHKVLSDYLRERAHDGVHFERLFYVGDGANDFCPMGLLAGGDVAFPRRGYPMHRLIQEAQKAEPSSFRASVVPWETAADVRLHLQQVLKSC
With Cc1cc(C)c(SCCc2ccncc2)c(C)c1 the inhibition was 24.1% (inactive).
For Cc1cccc(NC(=O)c2cccc(C(=O)Nc3cccc(C)c3C)n2)c1C, the inhibition was 14.9% (inactive).
CC1CCN(CC(=O)c2c[nH]c3ccccc23)CC1 was tested, and the inhibition was 47.6% (inactive).
CCOc1ccccc1Nc1nnc(SCC(=O)Nc2cc(C)on2)s1 was tested, and the inhibition was 61.5% (active).
In the case of c1ccc(CN2CCC(N=C3NN=C(c4ccc5c(c4)OCCO5)CS3)CC2)cc1, the inhibition is reported as 12.7% (inactive).
CCCCn1c(=S)[nH]c2ccccc2c1=O was tested, and the inhibition was -12.1% (inactive).
In the case of CCOc1ccc(S(=O)(=O)Nc2ccc(S(=O)(=O)Nc3cc(OC)ccc3OC)cc2)cc1, the inhibition is reported as -2.6% (inactive).
In the case of CCN(CC(=O)NCc1cccs1)C(=O)c1cccc(S(=O)(=O)Nc2ccccc2OC)c1, the inhibition is reported as 60.6% (active).
With Oc1ccc(C2Nc3cccc4cccc(c34)N2)cc1 the inhibition was 14.1% (inactive).
For CCOc1cccc(C(=O)Nc2nnc(-c3cccs3)s2)c1, the inhibition was 8.6% (inactive).
For COc1ccc(-c2nnc(NC(=O)CS(=O)(=O)c3ccc(Cl)cc3)o2)c(OC)c1, the inhibition was 46.9% (inactive).
With COc1ccc(Cc2nnc(SCC(=O)c3cccc([N+](=O)[O-])c3)n2C)cc1 the inhibition was 76.3% (active).
Cc1cc(C)cc(NC(=O)NCc2ccccn2)c1 was tested, and the inhibition was 19% (inactive).
In the case of Cc1nnc(SCC(=O)NNC(=O)c2ccc(Cl)cc2)n1CC1CCCO1 (configuration not stated), the inhibition is reported as 14.8% (inactive).
In the case of CCOc1ccc(C(C)=O)cc1CSc1nnc(-c2ccncc2)n1CCOC, the inhibition is reported as -31.5% (inactive).
With Cc1sc2ncn(CC(=O)NCCCC(=O)N3CCN(c4ccccc4F)CC3)c(=O)c2c1C the inhibition was 2.2% (inactive).
With Cc1ccc(C)c(NC(=O)c2cc(-c3cc(C)cc(C)c3O)n[nH]2)c1 the inhibition was 41.9% (inactive).
CCOC(=O)N1CCN(Cc2nc(Cc3cccc(C(F)(F)F)c3)no2)CC1 was tested, and the inhibition was 34.6% (inactive).
COc1ccc(OC)c(NC(=O)CN(C)CCOc2ccc(Br)cc2)c1 was tested, and the inhibition was -11.8% (inactive).
For Cc1cc(=O)[nH]c(S)c1C#N, the inhibition was 71.4% (active).
In the case of Cc1cc(NC(=O)CCC(=O)N(Cc2ccccc2)C(C(=O)NC2CCCC2)c2ccc(C)o2)no1 (configuration not stated), the inhibition is reported as 46.2% (inactive).
With COC(=O)c1sc(N)c(C(=O)OC)c1COC(=O)CNS(=O)(=O)c1ccc(C)cc1 the inhibition was 1.7% (inactive).
With Cc1ccc(C(=O)c2c(NC(=O)c3ccncc3)sc3c2CCCC3)cc1 the inhibition was 9.7% (inactive).
Cc1cc(C)c(C#N)c(N2CCC(C(N)=O)CC2)n1 was tested, and the inhibition was -42.6% (inactive).
In the case of O=C(CSc1nnc2scc(-c3ccc(F)cc3)n12)NCc1ccco1, the inhibition is reported as 67.4% (active).
In the case of Cc1cc(C)cc(NC(=O)C2CCCN2S(=O)(=O)c2cccc3cccnc23)c1 (configuration not stated), the inhibition is reported as 44.5% (inactive).
With CC(C)C[C@@H](N)c1nnc(SCC(=O)c2ccc(Cl)cc2)o1 the inhibition was 81.6% (active).
For O=C(CN1CCN(c2ccccc2)CC1)Nc1ccc(F)cc1, the inhibition was 27% (inactive).
Oc1ccccc1-c1cc(-c2ccc(Cl)cc2)n[nH]1 was tested, and the inhibition was 19.7% (inactive).
In the case of Cc1cc(=O)[nH]c(SCC(N)=O)c1C#N, the inhibition is reported as -7.4% (inactive).
For O=C(CSc1nnc(-c2cccnc2)n1Cc1ccco1)c1ccc(Cl)c(Cl)c1, the inhibition was 71.1% (active).
For CSc1ccc(/C=N\NC(=O)COc2ccc(Cl)cc2Br)cc1, the inhibition was -15.7% (inactive).
In the case of CCCCn1c(=S)[nH]c2cc(S(=O)(=O)N3CCCCC3)ccc21, the inhibition is reported as 99.7% (active).
For O=C(CSc1nnc2c(n1)[nH]c1ccccc12)NC1CCCCC1, the inhibition was 3.6% (inactive).
Cc1ccc(NC(=O)CCNS(=O)(=O)c2ccc3c(c2)oc(=O)n3C)cc1C was tested, and the inhibition was -21.8% (inactive).
CCOc1ccc2c(c1)c(=O)c(S(=O)(=O)c1ccc(C)cc1)cn2CC was tested, and the inhibition was 47.5% (inactive).
In the case of Cc1ccc(NC(=O)CN(C)C(=O)COC(=O)C(C)(C)Oc2ccc(Cl)cc2)cc1, the inhibition is reported as 14.5% (inactive).
CCOC(=O)c1c(C)n(C)c2ccc(OC)c(NS(=O)(=O)CC)c12 was tested, and the inhibition was -2.4% (inactive).
For Oc1c(C(c2cccs2)N2CCN(c3ccc(F)cc3)CC2)sc2ncnn12 (configuration not stated), the inhibition was 19.3% (inactive).
For CCOc1ccc(C(C(=O)NCCOC)N(CCOC)C(=O)CCC(=O)Nc2ccccn2)cc1 (configuration not stated), the inhibition was 1.5% (inactive).
C=CCn1c(CSc2nc3ccccc3s2)nnc1SCC(=O)NCc1ccco1 was tested, and the inhibition was 89.7% (active).
For Cc1occc1C(=O)N/N=C/c1ccc(-c2cccc([N+](=O)[O-])c2)o1, the inhibition was 40.3% (inactive).
For COc1ccc(-n2c(C)cc(C(=O)CSc3nnc(-c4cccs4)o3)c2C)cc1, the inhibition was 85.5% (active).
CC(C)C(C(=O)NCc1ccco1)N(CC1CCCO1)C(=O)CNS(=O)(=O)c1ccc(F)cc1 (configuration not stated) was tested, and the inhibition was 46.2% (inactive).
COC(=O)c1cccc(N2C(=O)C3C4C=CC(CC4)C3C2=O)c1 (configuration not stated) was tested, and the inhibition was 37.1% (inactive).
O=C(CSc1nnc(CNC(=O)c2ccc(F)cc2)o1)Nc1ccc2c(c1)OCO2 was tested, and the inhibition was -23.1% (inactive).
COc1cc(/C=N/O)ccc1OCc1ccc([N+](=O)[O-])cc1 was tested, and the inhibition was 5.6% (inactive).
With Cn1c(CNC(=O)c2ccccc2F)nnc1SCc1ccc(F)cc1 the inhibition was 15.9% (inactive).
With CCCNC(=O)COc1coc(CN2CCN(Cc3ccccc3)CC2)cc1=O the inhibition was 36% (inactive).
With CCOC(=O)c1sc(NC(=O)c2ccncc2)nc1C the inhibition was -5.8% (inactive).
With Clc1cc(NC2CCCCC2)ncn1 the inhibition was -10.9% (inactive).
In the case of CCC(C)(C)NC(=O)CN(C(=O)CCC(=O)Nc1nccs1)c1ccc2c(c1)OCO2, the inhibition is reported as 28% (inactive).
Cc1ccc(CN2CCC(n3nccc3NC(=O)CCCc3ccccc3)CC2)o1 was tested, and the inhibition was 2.6% (inactive).
With Cn1cc(CN2CCCC(CO)C2)c(-c2ccc(Oc3ccccc3)cc2)n1 (configuration not stated) the inhibition was 39.5% (inactive).
With CN(c1ccccc1)S(=O)(=O)c1ccc2[nH]c(=O)[nH]c2c1 the inhibition was 2.8% (inactive).
In the case of Cc1ccc(C(=O)Nc2nnc(-c3cccs3)s2)cc1C, the inhibition is reported as 60.1% (active).
With S=C(c1ccccc1)N1CCCC1 the inhibition was 29% (inactive).
